# Results filed as inconclusive are left out. Active and inactive are the calls of the source. Unless noted, calls come from the whole dose curve.
# Key:
# [1] = target: Bile acid receptor (Homo sapiens) (UniProt Q96RI1); test: qHTS assay for small molecule antagonists of farnesoid X receptor signaling (AID 588526); note: % is set by controls: 0 for no effect and ±100 for the full control effect
# Method in brief: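 Beta-lactamase reporter antagonist mode: HEK293T FXR-UAS-bla cells, titrated compound, CDCA stimulation, 16 h 37 C, CCF4 dye 2 h RT. Data normalized to CDCA 50 uM and DMSO; Hill-fit IC50.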
# [2] = target: Bile acid receptor (Homo sapiens) (UniProt Q96RI1); test: qHTS assay for small molecule agonists of farnesoid X receptor signaling (AID 588527); details: HEK293T FXR-UAS-bla, beta-lactamase ratio, 16 h; activation: stronger effect = higher value;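 note: series mostly up to about 77 µM; 0% = vehicle basal and 100% = reference agonist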
# Method in brief: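 Quantitative HTS used FXR-UAS-bla HEK293T cells with 16 h compound incubation at 37 C. EC50 values came from concentration-response curves normalized to chenodeoxycholic acid.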
# [3] = target: Peroxisome proliferator-activated receptor delta (Homo sapiens) (UniProt Q03181); test: qHTS assay for small molecule agonists of peroxisome proliferator-activated receptor delta signaling (AID 588534);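 note: 0% = DMSO basal wells and 100% = positive control agonist at 10 µM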
# Sequence of Peroxisome proliferator-activated receptor delta (Homo sapiens) (Q03181 whole entry, looked up): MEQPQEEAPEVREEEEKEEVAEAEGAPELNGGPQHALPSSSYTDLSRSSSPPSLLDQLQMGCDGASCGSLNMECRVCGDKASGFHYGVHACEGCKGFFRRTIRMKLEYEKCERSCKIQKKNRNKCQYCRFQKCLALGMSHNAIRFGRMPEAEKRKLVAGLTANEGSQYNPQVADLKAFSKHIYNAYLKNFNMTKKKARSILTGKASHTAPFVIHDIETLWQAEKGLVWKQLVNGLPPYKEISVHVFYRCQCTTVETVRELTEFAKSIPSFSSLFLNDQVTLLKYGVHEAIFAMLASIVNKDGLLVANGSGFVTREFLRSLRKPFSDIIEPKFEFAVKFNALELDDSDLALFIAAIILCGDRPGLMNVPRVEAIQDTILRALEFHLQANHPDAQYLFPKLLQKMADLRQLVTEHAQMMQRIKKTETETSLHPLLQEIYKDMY
# Method in brief: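 Agonist-mode qHTS; reporter cells, 5 hrs 37 C pre-incubation; compound titration, 18 hrs 37 C; CCF4 dye, 2 hrs RT; fluorescence read. EC50/efficacy via Hill fit.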
# [4] = qHTS assay for small molecule antagonists of peroxisome proliferator-activated receptor delta signaling (AID 588535; active = well fitted inhibition curve with a large enough effect in the signal ratio, with a control signal flat, not every such curve was filed as active; the % refers to the signal ratio;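 for max response: cells co-treated with a PPAR-delta agonist as stimulator during compound exposure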); details: HEK293T PPARd-UAS-bla, beta-lactamase FRET ratio, 18 h; 460 nm channel
# Method in brief: (§1)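 Titrations were run on PPAR-delta-UAS-bla HEK293T cells in charcoal/dextran-stripped serum, incubated 18 h at 37 C. CCF4 fluorescence (460/530 nm) after 2 h RT; Hill equation yields IC50 and maximal response.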
# [5] = target: Peroxisome proliferator-activated receptor delta (Homo sapiens) (UniProt Q03181); test: as above
# Method in brief: as §1
# [6] = target: Peroxisome proliferator-activated receptor gamma (Homo sapiens) (UniProt P37231); test: qHTS assay for small molecule agonists of peroxisome proliferator-activated receptor gamma signaling (AID 588536; active = well fitted curve in the direction sought with a large enough effect in the signal ratio, with a control signal flat, not every such curve was filed as active; the % refers to the signal ratio;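 note: 0% = DMSO basal wells and 100% = rosiglitazone at 2 µM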)
# Sequence of Peroxisome proliferator-activated receptor gamma (Homo sapiens) (P37231 whole entry, looked up): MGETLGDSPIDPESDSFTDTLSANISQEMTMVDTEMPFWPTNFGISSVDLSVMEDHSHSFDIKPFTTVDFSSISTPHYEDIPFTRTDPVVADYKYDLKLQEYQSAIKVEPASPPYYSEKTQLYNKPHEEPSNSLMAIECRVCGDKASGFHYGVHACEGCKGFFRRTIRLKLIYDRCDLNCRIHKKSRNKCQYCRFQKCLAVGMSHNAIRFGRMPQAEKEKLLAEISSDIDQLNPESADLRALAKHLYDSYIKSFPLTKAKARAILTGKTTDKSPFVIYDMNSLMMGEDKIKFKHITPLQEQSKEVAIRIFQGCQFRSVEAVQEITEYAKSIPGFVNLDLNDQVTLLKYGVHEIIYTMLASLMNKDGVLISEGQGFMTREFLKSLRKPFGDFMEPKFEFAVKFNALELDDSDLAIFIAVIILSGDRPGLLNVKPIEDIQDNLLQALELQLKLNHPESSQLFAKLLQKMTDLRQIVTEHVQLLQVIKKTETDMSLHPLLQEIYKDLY
# Method in brief: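 Using GeneBLAzer HEK293 cells, response was quantified by CCF4 fluorescence and normalized between basal DMSO (0%) and rosiglitazone 2 uM (100%); curves yielded half-maximal stimulation concentration and efficacy.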
# [7] = target: Peroxisome proliferator-activated receptor gamma (Homo sapiens) (UniProt P37231); test: qHTS assay for small molecule antagonists of peroxisome proliferator-activated receptor gamma signaling (AID 588537; active = well fitted inhibition curve with a large enough effect in the signal ratio, with a control signal flat, not every such curve was filed as active; the % refers to the signal ratio;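 note: reporter cells co-stimulated with 50 nM rosiglitazone agonist during compound treatment; % of control where 0% means no effect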)
# Method in brief: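 Antagonist-mode β-lactamase reporter screen run as a titration series. HEK293 PPARγ-UAS-bla cells are stimulated with rosiglitazone (50 nM final) for 16 h, then CCF4 is read at 460/530 nm. Data are scaled between DMSO and rosiglitazone and fitted to the Hill equation.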
# [8] = target: Vitamin D3 receptor (Homo sapiens) (UniProt P11473); test: qHTS assay for small molecule antagonists of vitamin D receptor signaling (AID 588541);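 note: receptor activated by calcitriol during compound treatment; series mostly up to about 77 µM; % is set by controls: 0 for no effect and ±100 for the full control effect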
# Sequence of Vitamin D3 receptor (Homo sapiens) (P11473 whole entry, looked up): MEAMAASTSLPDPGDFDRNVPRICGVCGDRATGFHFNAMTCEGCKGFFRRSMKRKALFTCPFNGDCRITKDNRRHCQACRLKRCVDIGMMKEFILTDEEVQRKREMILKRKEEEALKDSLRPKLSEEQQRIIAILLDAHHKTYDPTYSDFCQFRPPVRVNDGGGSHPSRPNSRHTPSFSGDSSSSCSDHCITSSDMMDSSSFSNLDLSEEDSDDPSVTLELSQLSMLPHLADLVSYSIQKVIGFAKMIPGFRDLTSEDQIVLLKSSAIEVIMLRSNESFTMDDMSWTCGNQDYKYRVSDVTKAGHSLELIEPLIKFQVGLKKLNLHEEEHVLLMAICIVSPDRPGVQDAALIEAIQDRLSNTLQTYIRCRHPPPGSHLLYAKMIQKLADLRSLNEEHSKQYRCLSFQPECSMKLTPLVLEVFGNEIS
# Method in brief: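 Antagonist-mode beta-lactamase reporter assay: HEK293T VDR-UAS-bla cells were exposed to titrated compound alongside 1-alpha,25-dihydroxyvitamin D3 at 3 nM final for 16 h. Values were normalized to the 50 nM agonist control and DMSO basal, with IC50 and efficacy from Hill equation fits.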
# [9] = target: Vitamin D3 receptor (Homo sapiens) (UniProt P11473); test: qHTS assay for small molecule agonists of vitamin D receptor signaling (AID 588543);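 note: 0% = DMSO basal and 100% = reference agonist control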
# Method in brief: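 qHTS in agonist mode: compound titrations stimulate a VDR-driven β-lactamase reporter in HEK293T cells over 16 h at 37 °C. Response normalized to 50 nM 1α,25-dihydroxyvitamin D3 = 100%, DMSO = 0%; Hill fitting gives EC50 and maximal response.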
# [10] = qHTS assay for small molecule agonists of retinoid X receptor alpha signaling (AID 588544); details: HEK293T RXRa-UAS-bla, beta-lactamase reporter, 18 h; 530 nm emission;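 for activation: 0% = DMSO basal wells and 100% = reference agonist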
# [11] = target: Retinoic acid receptor RXR-alpha (Homo sapiens) (UniProt P19793); test: as above
# Sequence of Retinoic acid receptor RXR-alpha (Homo sapiens) (P19793 whole entry, looked up): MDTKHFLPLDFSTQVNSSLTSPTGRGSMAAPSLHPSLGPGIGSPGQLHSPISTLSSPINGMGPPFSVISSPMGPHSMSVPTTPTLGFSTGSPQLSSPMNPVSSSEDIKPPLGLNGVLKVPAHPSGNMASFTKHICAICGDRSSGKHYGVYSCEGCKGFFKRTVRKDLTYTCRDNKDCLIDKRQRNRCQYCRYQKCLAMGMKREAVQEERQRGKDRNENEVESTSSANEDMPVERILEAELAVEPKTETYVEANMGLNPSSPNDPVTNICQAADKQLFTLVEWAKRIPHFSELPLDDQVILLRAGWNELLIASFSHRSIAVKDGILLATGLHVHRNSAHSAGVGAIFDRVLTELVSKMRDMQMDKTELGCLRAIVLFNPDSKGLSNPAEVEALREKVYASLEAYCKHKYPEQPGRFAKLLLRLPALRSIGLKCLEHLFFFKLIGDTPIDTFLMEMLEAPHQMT
# [12] = target: Thyroid hormone receptor beta (Homo sapiens) (UniProt P10828); test: qHTS assay for small molecule agonists of thyroid hormone receptor beta signaling (AID 588545);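 note: 0% = DMSO only and 100% = 10 nM T3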
# Sequence of Thyroid hormone receptor beta (Homo sapiens) (P10828 whole entry, looked up): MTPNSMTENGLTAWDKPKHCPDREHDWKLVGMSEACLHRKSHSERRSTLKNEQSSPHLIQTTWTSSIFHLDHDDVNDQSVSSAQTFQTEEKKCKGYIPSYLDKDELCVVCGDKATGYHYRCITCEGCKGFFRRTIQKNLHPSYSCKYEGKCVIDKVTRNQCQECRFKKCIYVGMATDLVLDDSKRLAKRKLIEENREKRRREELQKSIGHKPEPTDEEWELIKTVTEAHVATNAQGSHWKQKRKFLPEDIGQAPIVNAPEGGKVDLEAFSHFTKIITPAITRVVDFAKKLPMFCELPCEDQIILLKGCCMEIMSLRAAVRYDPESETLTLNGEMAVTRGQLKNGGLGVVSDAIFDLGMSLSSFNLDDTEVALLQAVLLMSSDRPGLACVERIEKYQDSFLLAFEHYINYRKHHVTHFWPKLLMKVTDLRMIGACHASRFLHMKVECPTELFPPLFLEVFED
# Method in brief: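 TR-UAS-bla GripTite HEK 293 cells (2500/well, medium with 2% charcoal/dextran FBS) were treated in agonist mode for 18 h at 37 C, titrated. Beta-lactamase was read by CCF4 ratio after 2 h; normalized to 10 nM T3 (100%) and DMSO, Hill-fitted for EC50 and efficacy.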
# [13] = qHTS assay for small molecule antagonists of retinoid X receptor alpha signaling (AID 588546; active = well fitted inhibition curve with a large enough effect in the signal ratio, with a control signal flat, not every such curve was filed as active; the % refers to the signal ratio;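 note: cells stimulated with 9-cis-retinoic acid as agonist; % is set by controls: 0 for no effect and ±100 for the full control effect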); details: HEK293T RXRa-UAS-bla, beta-lactamase ratio, antagonist mode; measured here: W530 green channel, cytotoxicity proxy
# Method in brief: (§2)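 Beta-lactamase reporter inhibition, read as CCF4 fluorescence ratio (ex 405, em 460/530 nm) after 2 h at RT. HEK293T UAS-bla cells, 2500/well, were stimulated with 9-cis-RA at 500 or 100 nM final alongside test compound for 18 h at 37 C.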
# [14] = target: Retinoic acid receptor RXR-alpha (Homo sapiens) (UniProt P19793); test: as above; details: HEK293T RXRa-UAS-bla, beta-lactamase ratio, antagonist mode
# Method in brief: as §2
# [15] = target: Thyroid hormone receptor beta (Homo sapiens) (UniProt P10828); test: qHTS assay for small molecule antagonists of thyroid hormone receptor beta signaling (AID 588547; active = well fitted inhibition curve with a large enough effect in the signal ratio, with a control signal flat, not every such curve was filed as active; the % refers to the signal ratio;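 note: cells stimulated with 0.4 nM T3 agonist during compound exposure; series mostly up to about 77 µM; % is set by controls: 0 for no effect and ±100 for the full control effect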); details: TR-UAS-bla HEK293, beta-lactamase ratio, antagonist mode, 18 h
# Method in brief: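 Inhibition of T3-driven (0.4nM final) beta-lactamase reporter activity was measured over 0.59 nM to 92 uM compound after 18 h at 37 C. The cells were GripTite HEK293 TR-UAS-bla in charcoal/dextran-stripped serum, with CCF4 ratio read-out and IC50 from Hill fits.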
# [16] = qHTS assay for small molecule agonists of the antioxidant response element (ARE) signaling pathway (AID 651741; active = well fitted activation curve with a large enough effect in the signal ratio; the % refers to the signal ratio; note: potency is the fitted concentration of half-maximal effect; for activation: % of control where 0% means no effect)
# Method in brief: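 Beta-lactamase reporter under ARE control in HepG2 cells, 2,000 per well, was induced by 16 h compound treatment at 37 C. Read-out was fluorescence from LiveBLAzer B/G FRET substrate after 2 h at room temperature.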
# [17] = target: Peroxisome proliferator-activated receptor alpha (Homo sapiens) (UniProt Q07869); test: qHTS assay for small molecule agonists of the peroxisome proliferator-activated receptor alpha (PPARalpha) signaling pathway (AID 651778; active = well fitted curve in the direction sought with a large enough effect; an effect the other way counts as inactive or inconclusive; note: % of control where 0% means no effect); details: PathHunter PPARalpha complementation, chemiluminescence, 6 h; max response: stronger effect = higher value
# Sequence of Peroxisome proliferator-activated receptor alpha (Homo sapiens) (Q07869 whole entry, looked up): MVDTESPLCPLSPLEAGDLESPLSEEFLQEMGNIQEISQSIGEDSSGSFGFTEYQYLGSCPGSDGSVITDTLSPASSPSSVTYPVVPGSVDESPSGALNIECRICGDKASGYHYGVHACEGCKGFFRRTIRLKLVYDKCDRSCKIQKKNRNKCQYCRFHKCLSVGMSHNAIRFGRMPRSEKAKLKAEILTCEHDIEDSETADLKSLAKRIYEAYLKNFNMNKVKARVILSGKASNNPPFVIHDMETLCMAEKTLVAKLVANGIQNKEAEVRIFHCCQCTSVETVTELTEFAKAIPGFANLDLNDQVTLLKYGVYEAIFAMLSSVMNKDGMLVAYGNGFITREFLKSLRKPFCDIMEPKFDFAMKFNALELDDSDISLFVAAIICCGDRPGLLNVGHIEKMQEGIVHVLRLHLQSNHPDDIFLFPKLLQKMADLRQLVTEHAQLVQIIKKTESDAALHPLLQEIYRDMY
# Method in brief: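 Chemiluminescence from complemented enzyme reported PPARalpha activation in cells after 6 hr of compound treatment at 37 C. The detection reagent was incubated for 60 min at room temperature, and compounds were scored as agonists.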
# [18] = qHTS assay for small molecule agonists of the antioxidant response element (ARE) signaling pathway measured by Nrf2-dependant transcriptional activity - cell viability counter screen (AID 720653; active = well fitted curve in the direction sought with a large enough effect in the repeat runs; an effect the other way counts as inactive or inconclusive; note: % is set by controls: 0 for no effect and ±100 for the full control effect); details: ARE-bla HepG2 viability, CellTiter-Glo ATP luminescence, 16 h; max response: stronger effect = lower value
# Method in brief: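 Cytotoxicity counter screen: intracellular ATP quantified by CellTiter-Glo luminescence in the same ARE-bla HepG2 plates, after 16 h compound exposure and a 2 h beta-lactamase substrate step.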
# [19] = qHTS assay for cell viability of the p53RE-bla HCT-116 cell line (AID 743292; active = well fitted curve in the direction sought with a large enough effect; an effect the other way counts as inactive or inconclusive; note: % is set by controls: 0 for no effect and ±100 for the full control effect; nearly all actives have a fitted effect of over 55% in size)
# Method in brief: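 Viability of compound-treated p53RE-bla HCT-116 cells is taken from ATP-dependent luciferase luminescence. Treatment lasts 16 h at 37 C after a 5 h settling period; detection follows 30 min at room temperature.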
# [20] = target: Glucocorticoid receptor (Homo sapiens) (UniProt P04150); test: qHTS assay for small molecule agonists of glucocorticoid receptor signaling (AID 588532; active = well fitted curve in the direction sought with a large enough effect in the signal ratio, with a control signal flat; the % refers to the signal ratio;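 note: 100% = dexamethasone at 0.1 µM and 0% = DMSO only wells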); details: HeLa MMTV-bla, beta-lactamase ratio, agonist, 18 h; activation: stronger effect = higher value, percent of dexamethasone control, DMSO zero
# Sequence of Glucocorticoid receptor (Homo sapiens) (P04150 whole entry, looked up): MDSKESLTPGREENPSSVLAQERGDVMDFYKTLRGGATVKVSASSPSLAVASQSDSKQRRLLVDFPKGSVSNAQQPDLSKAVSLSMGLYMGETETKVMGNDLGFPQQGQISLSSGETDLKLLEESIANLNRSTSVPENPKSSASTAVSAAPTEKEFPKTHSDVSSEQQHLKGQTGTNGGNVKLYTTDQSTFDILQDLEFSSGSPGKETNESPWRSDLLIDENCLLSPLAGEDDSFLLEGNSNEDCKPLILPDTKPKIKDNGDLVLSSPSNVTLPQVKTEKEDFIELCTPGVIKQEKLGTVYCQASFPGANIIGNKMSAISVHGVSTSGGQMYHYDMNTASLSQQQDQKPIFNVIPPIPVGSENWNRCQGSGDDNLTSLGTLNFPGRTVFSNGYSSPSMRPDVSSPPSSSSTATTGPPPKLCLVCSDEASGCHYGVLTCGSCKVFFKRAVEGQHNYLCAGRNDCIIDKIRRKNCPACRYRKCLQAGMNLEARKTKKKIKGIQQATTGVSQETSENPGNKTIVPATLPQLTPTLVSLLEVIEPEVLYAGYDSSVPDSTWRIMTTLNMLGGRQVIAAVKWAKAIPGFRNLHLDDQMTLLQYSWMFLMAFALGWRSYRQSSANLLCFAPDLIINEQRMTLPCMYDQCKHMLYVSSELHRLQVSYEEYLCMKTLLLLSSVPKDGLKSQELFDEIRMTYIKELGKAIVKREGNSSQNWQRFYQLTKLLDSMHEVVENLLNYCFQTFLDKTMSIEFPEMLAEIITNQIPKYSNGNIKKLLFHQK
# Method in brief: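 Using MMTV-bla HeLa cells in medium with 1% stripped FBS and 25 mM HEPES, compounds were titrated and incubated overnight-length (18 h). Beta-lactamase cleavage of CCF4 was quantified by dual-emission fluorescence.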
# [21] = qHTS assay for small molecule activators of the p53 signaling pathway (AID 651743; active = well fitted activation curve with a large enough effect in the signal ratio, not every such curve was filed as active; the % refers to the signal ratio; note: series mostly up to about 92 µM; % of control where 0% means no effect); details: HCT-116 p53RE-bla, beta-lactamase FRET ratio, 16 h; activation: stronger effect = higher value
# Method in brief: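 After 16 hours compound treatment at 37 C, HCT-116 cells stably expressing p53RE-driven beta-lactamase were loaded with LiveBLAzer B/G FRET substrate for 2 hours at room temperature. Fluorescence intensity served as the p53 activation read-out.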
# [22] = qHTS assay for small molecule activators of the nuclear factor-kappa B (NF-kB) signaling pathway (AID 651749; active = well fitted activation curve with a large enough effect in the signal ratio; the % refers to the signal ratio; note: series mostly up to about 77 µM; % of control where 0% means no effect); details: NF-kB-bla ME-180 cells, beta-lactamase FRET ratio, 16 h; activation: stronger effect = higher value
# Method in brief: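 Activation measured after 16 hr compound treatment at 37C, 5% CO2, of 2,000 ME-180 cells/well stably expressing an NF-kB response element–driven beta-lactamase reporter, via FRET-disruption fluorescence.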
# [23] = qHTS assay for cell viability of HEK293 cells (AID 743288; active = well fitted curve in the direction sought with a large enough effect; an effect the other way counts as inactive or inconclusive; note: % is set by controls: 0 for no effect and ±100 for the full control effect; nearly all actives have a fitted effect of over 50% in size); details: ATP luminescence (CellTiter-Glo), 18 h; max response: stronger effect = lower value
# Method in brief: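 Quantitative high-throughput screen: compounds were pinned onto parental HEK293 cells (2,000 per well) after a minimum 5 h settling at 37 C, incubated 18 h at 37 C, and intracellular ATP measured by luciferase luminescence.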
# [24] = qHTS assay for small molecule agonists of the antioxidant response element (ARE) signaling pathway measured by Nrf2-dependant transcriptional activity (AID 720636; active = well fitted curve in the direction sought with a large enough effect in the repeat runs; an effect the other way counts as inactive or inconclusive; note: % of control where 0% means no effect)
# Method in brief: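 Quantitative HTS format in HepG2 cells stably expressing an ARE-luciferase reporter; 16 hr compound treatment at 37 C, luciferase signal detected with ONE-Glo.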
# [25] = target: Nuclear receptor subfamily 1 group I member 2 (Rattus norvegicus) (UniProt Q9R1A7); test: qHTS assay for small molecule activators of the rat pregnane X receptor (rPXR) signaling pathway (AID 651751; call rule not given here; note: 0% is about no effect); details: rPXR reporter cells, luciferase (One-Glo), 24 h
# Sequence of Nuclear receptor subfamily 1 group I member 2 (Rattus norvegicus) (Q9R1A7 whole entry, looked up): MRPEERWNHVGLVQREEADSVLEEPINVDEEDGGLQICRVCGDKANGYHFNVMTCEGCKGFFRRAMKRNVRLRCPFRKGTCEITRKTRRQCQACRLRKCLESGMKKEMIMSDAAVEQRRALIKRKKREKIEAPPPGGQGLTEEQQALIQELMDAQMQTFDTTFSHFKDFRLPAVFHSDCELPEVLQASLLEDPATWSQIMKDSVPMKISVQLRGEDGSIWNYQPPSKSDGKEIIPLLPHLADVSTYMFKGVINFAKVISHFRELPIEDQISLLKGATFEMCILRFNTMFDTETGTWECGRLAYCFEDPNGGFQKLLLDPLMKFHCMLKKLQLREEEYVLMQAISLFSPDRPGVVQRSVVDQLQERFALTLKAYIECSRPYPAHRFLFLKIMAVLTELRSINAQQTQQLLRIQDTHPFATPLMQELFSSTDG
# [26] = qHTS assay for small molecule activators of the human pregnane X receptor (PXR) signaling pathway (AID 720659; call rule not given here; note: 0% is about no effect)
# [27] = qHTS assay for environmental chemicals that activate the Aryl hydrocarbon Receptor (AhR) signaling pathway (AID 651777; active = well fitted curve in the direction sought with a large enough effect; an effect the other way counts as inactive or inconclusive; note: % of control where 0% means no effect; nearly all actives have a fitted effect of over 15% in size); details: 1A2-DRE human hepatoma cells, luciferase, 24 h; activation: stronger effect = higher value
# Method in brief: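 Quantitative HTS in stably transfected human liver-derived cells whose luciferase gene sits downstream of the CYP1A2 promoter and dioxin response element. After 24 hr exposure at 37 C, One-Glo luminescence was measured.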
# Sequence of Bile acid receptor (Homo sapiens) (Q96RI1 whole entry, looked up): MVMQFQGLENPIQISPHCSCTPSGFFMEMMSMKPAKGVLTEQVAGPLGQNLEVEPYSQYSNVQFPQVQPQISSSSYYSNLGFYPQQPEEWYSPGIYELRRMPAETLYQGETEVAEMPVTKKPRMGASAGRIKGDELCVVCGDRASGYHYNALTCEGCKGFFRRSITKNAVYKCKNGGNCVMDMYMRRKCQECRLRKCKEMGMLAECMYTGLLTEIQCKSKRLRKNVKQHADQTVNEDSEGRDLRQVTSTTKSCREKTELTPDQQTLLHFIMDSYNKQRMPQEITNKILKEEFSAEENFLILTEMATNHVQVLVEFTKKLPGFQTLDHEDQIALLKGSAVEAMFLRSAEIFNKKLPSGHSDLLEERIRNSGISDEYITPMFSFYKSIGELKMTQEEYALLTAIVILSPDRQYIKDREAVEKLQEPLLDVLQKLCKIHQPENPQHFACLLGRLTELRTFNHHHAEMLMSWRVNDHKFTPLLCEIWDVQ
smiles,measurement,setting,value
Cc1cc(C2CC2)nc(Nc2ccccc2)n1,Potency,[1],inactive
same,activation,[2],-4.1% (inactive)
same,outcome,[3],inactive
same,max response,[4],1.7%
same,Potency,[5],inactive
same,Potency,[6],inactive
same,Potency,[7],inactive
same,Potency,[8],inactive
same,outcome,[9],inactive
same,max response,[10],7.71%
same,Potency,[11],inactive
same,Potency,[12],inactive
same,max response,[13],-2.59%
same,max response,[14],-23.3% (inactive)
same,activity change % (negative = inhibition),[15],-20% (inactive)
same,Potency,[16],54.5 µM (active)
same,max response,[17],5.58% (inactive)
same,max response,[18],0.0652% (inactive)
same,Potency,[19],inactive
CNc1cnn(-c2cccc(C(F)(F)F)c2)c(=O)c1Cl,Potency,[1],inactive
same,activation,[2],-1.1% (inactive)
same,activation,[20],-4.87% (inactive)
same,outcome,[3],inactive
same,max response,[4],18.9%
same,Potency,[5],inactive
same,Potency,[8],inactive
same,outcome,[9],inactive
same,max response,[13],-2.6%
same,max response,[14],8.14% (inactive)
same,activity change % (negative = inhibition),[15],8.76% (inactive)
same,activation,[21],1.24% (inactive)
same,activation,[22],-1.53% (inactive)
same,max response,[17],-1.19% (inactive)
same,max response,[18],3.99% (inactive)
same,max response,[23],-7.33% (inactive)
same,Potency,[19],inactive
CCC(C)c1ccc(O)cc1 (stereo not drawn),Potency,[1],inactive
same,activation,[2],-4.25% (inactive)
same,activation,[20],2.12% (inactive)
same,max response,[10],-6.05%
same,Potency,[11],inactive
same,Potency,[12],inactive
same,max response,[13],-3.19%
same,max response,[14],-17.8% (inactive)
same,activity change % (negative = inhibition),[15],6.18% (inactive)
same,activation,[22],-0.802% (inactive)
same,max response,[17],-0.201% (inactive)
same,Potency,[24],inactive
same,max response,[18],-2.59% (inactive)
same,max response,[23],-7.5% (inactive)
same,Potency,[19],inactive
same,max response,[25],-4.44% (inactive)
same,outcome,[26],inactive
CN/C(=N/[N+](=O)[O-])NCC1CCOC1 (stereo not drawn),Potency,[1],inactive
same,activation,[2],-2.75% (inactive)
same,activation,[20],0.122% (inactive)
same,outcome,[3],inactive
same,max response,[4],22.2%
same,Potency,[5],inactive
same,Potency,[8],inactive
same,outcome,[9],inactive
same,max response,[10],-9.02%
same,Potency,[11],inactive
same,Potency,[12],inactive
same,activity change % (negative = inhibition),[15],-1.83% (inactive)
same,Potency,[16],inactive
same,activation,[21],3.08% (inactive)
same,activation,[22],-0.877% (inactive)
same,activation,[27],-0.372% (inactive)
same,Potency,[24],inactive
same,max response,[18],-9.26% (inactive)
same,max response,[23],-6.54% (inactive)
same,Potency,[19],inactive
